Assay results: the supplement of paper PMC11417369
± gives the standard deviation of the averaged measurements. In all, about 25,000 sequences were measured (“ln(normalized median fluorescence intensity)”: median about 8.6, highest 2% from about 10 on). The full list was thinned out, with the highest values kept by preference.

test system: PfAP2-EXP AP2 domain (GST-tagged); assay: gcPBM binding intensity (ln(normalized median fluorescence intensity)); higher = stronger DNA binding
How it was run: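 Binding intensity is the highest Masliner-normalised natural-log median intensity over replicate spots in either probe orientation. To obtain it, GST-tagged P. falciparum DNA-binding domains made in E. coli were incubated for 1 h on an Agilent 4 × 180k array of primer-extended double-stranded 36-bp intergenic genomic probes plus negative controls. Detection used Alexa488 anti-GST antibody with scanning at 488 nm.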

Sequence	gcPBM binding intensity (ln)
GTATGTATGTATATATGTACACATTATTATTTAATG [XGTACX_site5802]	8.78 ± 0.11
CATGTTCATCAGAACGCACACATAATGGTTTACTTA [CACACA_site898]	8.47 ± 0.3
CCTAAAGTGTAAAATTCACACACATATATATATATA [CACACA_site8385]	10.2 ± 0.44
CTCATAATTTCTGAACGTACGTATTTCTCATTTTTA [XGTACX_site7296]	8.83 ± 0.44
TATACATATATTATATGTACATATATATATAATATA [XGTACX_site2942]	8.29 ± 0.28
GTACATACATAAAACACACACATATATATATATATA [CACACA_site1826]	10.2 ± 0.75
AAATATATAATACATATGTAATATGCATATATATAT [GTGCAC_negctrl_site450]	9.72 ± 0.16
AATATATATATTAAATGTACATTACATAATTATATA [XGTACX_site3450]	8.54 ± 0.43
TTTATTTAAAAAATAAAAAAAAAAAAAAAAAAAAAA [CACACA_negctrl_site1670]	7.82 ± 0.38
AAAAAAAAAAAAAACACACACACACCCACATATACA [CACACA_site2663]	8.53 ± 0.2
CATAAATACATACATACACACATATATATATATATA [CACACA_site2106]	10.2 ± 0.41
ATTTTTAAATACAGTACACACATGGGTTTAAATTAT [CACACA_site2884]	8.63 ± 0.38
ATATTATGAAGGGATATTTTCAAAAATATTAGGAGA [CACACA_negctrl_site942]	8.64 ± 0.41
ATTTTATTTTCTCACACACACATATATATATATATA [CACACA_site5781]	10.4 ± 0.4
TATAATTATTTTTTCACACATATGTATTTATATATA [CACACA_site4205]	8.88 ± 0.43
AAATTGGTTCATCAATGTACATGTAAAATAAATCAA [XGTACX_site4795]	8.88 ± 0.46
AAATGTACAGGACGCACACACATATTTATATTTATA [CACACA_site7689]	8.55 ± 0.33
AAGACAATATATGCAGTGCATATACATACATATATA	8.65 ± 0.25
TAAAAAAATAAATATACACACATATATATATATATA [CACACA_site1089]	10.2 ± 0.29
ATATATTTCTGTCAAGCACACATAATATTAATATAT [CACACA_site7993]	8.86 ± 0.45
TACCTATACAGACACACACACACACGCCCACAAAAA [CACACA_site6375]	8.77 ± 0.35
AAAAGATAATTATGCACACACACACCCAGACACAAC [CACACA_site5428]	9.11 ± 0.4
TATATATATATACATACATGCATATATATATATATA [TGCATGCA_site513]	10.2 ± 0.54
AATTAAATTATAAGCACACACATATATATATATATA [CACACA_site3351]	10.2 ± 0.32
AAAGTTGTTACGAACATACACACGAACATACTCACG [CACACA_site604]	8.7 ± 0.69

Sequence	gcPBM binding intensity (ln)
TACATTCTAATAATTGCACACTGGTTATTAAAAGGA [CACACA_site1614]	8.4 ± 0.29
AAAATATATTCAACTTGTACATATATATATATATAT [XGTACX_site7629]	10.3 ± 0.13
AATATTTTATTTTGGGTGCAAAAGAATATTATTTCA	8.34 ± 0.071
GATTATTTTATAAGTACACACATTTATATATAATAA [CACACA_site2573]	8.41 ± 0.33
TTAATAACGTAATGTAAATGTTTCATACCCTTTTTT [CACACA_negctrl_site988]	8.36 ± 0.43
ATAAAAAGCTAAAAAGTGCAAAAAGTAAATATTTAA	9 ± 0.44
AATACGTTTATATATTGTACGTTATATATATATATA [XGTACX_site7452]	9.91 ± 0.33
TTTTTTATTAAATATATATAATAATAATAATTTGTA [CACACA_negctrl_site1719]	7.9 ± 0.37
TATAAATTTAAAATGACACACACTAAAATTATTTAA [CACACA_site1239]	8.36 ± 0.42
AAAATACCCGGACACACACACATATATATATATATT [CACACA_site6137]	8.83 ± 0.31
CCTACAATTCGTAATACACACACATATATATATATA [CACACA_site9251]	10.2 ± 0.16
ATACTAAAAATGAATGTACACATATATATATATATA [TGCATGCA_negctrl_site209]	10.2 ± 0.33
AAATTATAATATAATACACACATAAAAAAAAAATCA [CACACA_site3634]	8.6 ± 0.43
TTTATTATTATATTATTTTAATTTTTCTTTAGTACA [GTGCAC_negctrl_site392]	8.29 ± 0.32
TTTTTTTTTTTGAGGAGGACACAAAAATATGCTACC [XGTACX_site756]	8.53 ± 0.26
AGTATACACAGACACACACACACATATATATATATA [CACACA_site8510]	10.2 ± 0.23
TAACATATTTTTAATACACACTTAAAAAAGTACTTA [CACACA_site4875]	8.31 ± 0.34
ATATATATATACATATGTACATATATATTTATACAT [XGTACX_site2463]	9.64 ± 0.33
ATAAATATTGGGTGCACACACATAATATATATATAT [CACACA_site2272]	10.1 ± 0.21
TACCTAAATAAATGGACACACACATATATATATATA [CACACA_site8407]	10.1 ± 0.3
ATCTCTTATATATTCACACACATATATATAATTATA [CACACA_site1502]	8.85 ± 0.42
AATAAAAATAAAAGCACACATAAATATATATATATT [CACACA_site1441]	8.66 ± 0.39
TCTCTAACTTTTAATACACACAAATAAATAAATAAA [CACACA_site6245]	8.47 ± 0.35
AATTAAATATTATAAACACACATATAGATTATTTTT [CACACA_site6538]	8.17 ± 0.49
AATAAAAATAATATAGTGCATAATATAAGGAAAAAA	9.07 ± 0.071
